From PubChem
SARS PLpro yeast = qHTS of Yeast-based Assay for SARS-CoV PLP. AID 485353, 2010. Potency, µM (series often up to 32.9 µM), for the others: top-dose activity, positive = growth rescue, usual class: activators. S. cerevisiae expressing SARS-CoV PLpro, growth rescue. 330,000 tested, 0.19% active; calls by dose curve; also: potency is read from the fitted curve at half-maximal effect; 0% is about no effect; nearly all actives have a fitted effect of over 55% in size
CHX counter = Cycloheximide Counterscreen for Small Molecule Inhibitors of Shiga Toxin. max response, %. cell reporter, cycloheximide protein synthesis inhibition counterscreen. 300,000 tested, 12% active. AID 2314, 2010; in the data active = max response mostly above about 13%, no sharp cut-off; inactive = mostly below about 14%; also: read at 38.3 µM for the half of the compounds with a filed dose; 0% is about no effect
NS1 inh = qHTS Assay for Inhibitors of Influenza NS1 Protein Function. 270,000 tested, 0.4% active. Potency, µM (titrated, usually from 46.1 µM), for the others: top-dose activity, positive = more growth; calls by dose curve; also: potency is read from the fitted curve at half-maximal effect; actives are rising curves; nearly all actives have a fitted effect of over 50% in size
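A cell-based growth assay was used: compounds that relieve NS1-induced slow growth of budding yeast raise OD600. Assay medium was yeast nitrogen base with ammonium sulphate and -URA supplement, pH 6.0, with 2% galactose.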
Pf growth 48h = Primary qHTS for delayed death inhibitors of the malarial parasite plastid, 48 hour incubation | P. falciparum luciferase growth in erythrocytes, 48 h | Potency, µM (series often up to 28.7 µM), for the others: at the highest dose activity change, negative = inhibition, usual class: inhibitors | 310,000 tested, 5.9% active; also: potency is read from the fitted curve at half-maximal effect; % is scaled to controls: 0 for no effect and ±100 for the full control effect
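Luciferase-expressing P. falciparum in infected erythrocytes (2% hematocrit, 0.1% parasitemia final) in RPMI 1640/0.5% Albumax were exposed to compound for 48 hours at 37 C, 5% CO2; growth read as luminescence.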
Pf growth 96h = Primary qHTS for delayed death inhibitors of the malarial parasite plastid, 96 hour incubation; P. falciparum luciferase reporter growth, 96 h; Potency, µM (top dose mostly 28.7 µM), for inactives: at the top dose activity change, negative = inhibition, hits mostly inhibitors; 320,000 tested, 6.9% active; also: potency is read from the fitted curve at half-maximal effect; % is scaled to controls: 0 for no effect and ±100 for the full control effect
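Cell-based qHTS: luciferase-tagged P. falciparum in erythrocytes (2% hematocrit, 0.05% parasitemia final) incubated with compounds for 96 hours, 37 C, 5% CO2; luciferase detection reagent then added and luminescence measured.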
Shiga toxin inh = A qHTS for Small Molecule Inhibitors of Shiga Toxin. Vero cells, Shiga toxin protein synthesis inhibition reporter. inhibition, % at 38.7 µM. 290,000 tested, 9.2% active; in the data active = inhibition mostly above about 28%, no sharp cut-off; inactive = mostly below about 43%; also: 0% is about no effect
The depositor's hits bear a star; i = inactive; ? = inconclusive; / = no result shown. A selection: hits, their analogues and other compounds. The true share with any hit is near 21%. Unless noted, calls follow the shape of the dose curve; as a rule, active = well fitted inhibition curve with a large enough effect; inconclusive = small, poorly fitted or top-dose-only effect, or another doubt; inactive = no such curve, though single readings can be large or run the other way.

SMILES | SARS PLpro yeast | CHX counter | NS1 inh | Pf growth 48h | Pf growth 96h | Shiga toxin inh
CC1CCCC(C)N1C(=O)Cn1c(SCC(=O)NCc2ccc3c(c2)OCO3)nc2ccccc21 (stereo not given) | 6% | -1 | -15% | 6.6µM* | -18% | -7
COc1ccc(CCNC(=O)NC2CCCCC2)cc1 | 5% | 11 | 7% | 10% | 1% | 18
Cc1ccc(NS(=O)(=O)c2ccc(-c3ccc(=O)[nH]n3)o2)cc1Cl | 1% | 2 | -1% | 3% | 9.3µM* | 2
NC(=O)C1CCN(C(=O)C2CCN(C(=O)Nc3ccccc3)CC2)CC1 | 2% | / | / | ? | 19% | /
C=CCNC(=O)COc1ccc(Oc2ccccc2)cc1 | -4% | 52* | / | i | 40% | 64*
COC(=O)[C@@H]1C[C@@]2(O)[C@H](O)[C@H](O)[C@H](O)C[C@H]2N1Cc1ccc(-c2ccccc2)cc1 | -5% | 1 | 5% | 52% | -3% | -6
CCCCn1c(N)c(N(CC(C)C)C(=O)CSCC(=O)Nc2ccc(OC)cc2)c(=O)[nH]c1=O | 2% | / | / | -1% | 12% | /
CS(=O)(=O)C1=NSC2=NC(=O)/C(=C\c3ccc(OC(=O)c4ccco4)c(Br)c3)C(=N)N21 | -8% | 4 | 5% | 6% | ? | -11
COC(=O)CCC(=O)OC1(C)C(=O)C2=CN(CC3CC3)C(c3ccc(OC)cc3)=CC2=C(Br)C1=O (stereo not given) | 3% | -4 | ? | 13µM* | ? | -9
Cc1cccc2sc(NC(=O)c3ccc(Cl)s3)nc12 | 1% | 16 | 2% | / | 13µM* | -2
COc1ccc(S(=O)(=O)N2CCOCC2)cc1NC(=O)CSc1nnc2n1CCCCC2 | 6% | / | / | / | / | /
Cc1cc(=O)oc(C)c1C(=O)OCC(=O)c1ccc(Cl)cc1 | -8% | 35* | -16% | 0% | 30% | 80*
CN1C(=O)[C@@H](NC(=O)c2cc3ccccc3[nH]2)N=C(c2ccccc2)c2ccccc21 | / | 22 | / | 15µM* | 15µM* | 10
Cc1ccc(-c2nc(C=Nc3ccccc3)c(O)o2)cc1 | 1% | 51* | / | 46% | 72% | 85*
O=C(CC1C(=O)N(Cc2ccccc2)C(=S)N1CCN1CCOCC1)Nc1ccc(F)cc1 (stereo not given) | 1% | 8 | 4% | 1.9µM* | -8% | -9
COc1ccc(N=Cc2sc(O)c3ccccc23)cc1 | -7% | 66* | 7% | -91% | -21% | 87*
O=[N+]([O-])c1cccc(OCC(O)CN2CCN(S(=O)(=O)c3cc(Cl)ccc3Cl)CC2)c1 (stereo not given) | -26% | -3 | -14% | ? | 10µM* | 28
Cc1ccc(NC(=O)COC(=O)C2=COCCO2)cc1 | 4% | 20* | 2% | 33% | ? | 48
C=CCn1c(SCC(=O)NC2CCCC2)nc2scc(-c3ccco3)c2c1=O | 7% | 7 | 14% | ? | 5% | 7
COC(=O)CN1C(=O)[C@@H]2[C@H](C1=O)[C@@H]1CC(C(=O)OC)=C[C@@H](C(=O)OC)C3C1=C(C(=O)[C@@]3(C)NC(=O)c1ccccc1)[C@@H]2C (stereo not given in full) | / | -2 | / | / | / | -8
Cc1cccc(NC(=O)C2CCCN2S(=O)(=O)c2cccc3cccnc23)c1 (stereo not given) | 0% | 6 | -17% | / | ? | 3
CC(=O)Nc1cccc(-c2cn3ccccc3n2)c1 | -1% | 39 | -3% | 82% | 13µM* | 40
Cc1ccc2cc(CN(CC3CCCO3)C(=S)Nc3ccccc3)c(=O)[nH]c2c1C (stereo not given) | -4% | -2 | ? | 10µM* | -5% | -4
Cc1ccc(C(=O)Nc2sc3c(c2C#N)CCCCC3)cc1C | 2% | 24* | 11% | 378% | i | 43*
COc1ccc(-c2nn(-c3ccccc3)cc2/C=C/C(=O)O)cc1[N+](=O)[O-] | 7% | 13* | 14% | -17% | -8% | 41
SMILES | SARS PLpro yeast | CHX counter | NS1 inh | Pf growth 48h | Pf growth 96h | Shiga toxin inh
COc1ccc(Cc2nc3ccc(C(=O)N(C)CC4COCCO4)cc3o2)cc1 (stereo not given) | -6% | 39* | 0% | ? | 16% | 72*
CCOC(=O)C1(c2nc(N)cs2)COC(=O)C1 (stereo not given) | -10% | -5 | -15% | -27% | -10% | -3
CCCOc1ccc(OCCSc2nnc(N)s2)cc1 | -8% | 26* | 0% | 99% | / | 95*
COc1ccc(NC(=S)N(CCc2ccc(OC)c(OC)c2)Cc2ccccn2)cc1 | -2% | 1 | / | ? | 12µM* | 25
COc1ccc(CCNC(=O)Cn2cc(C(F)(F)F)cc(Cl)c2=O)cc1 | 1% | -6 | 15% | -2% | 21% | -3
CCC(=O)Nc1sc2c(c1C#N)CC(C)(CC)OC2 (stereo not given) | 9% | 8 | -6% | 11% | ? | -16
Cn1nc(CSc2ccccc2)c(C=O)c1Cl | -9% | 41* | / | 19% | 29% | 56
COc1ccc(C(=O)N2CCc3ccc(NC(=O)c4ccccn4)cc3C2)cc1F | -17% | 42* | -32% | ? | -11% | 56*
COc1ccccc1CN1CCNC(=O)C1CC(=O)NC1CCCCCC1 (stereo not given) | 2% | 0 | 16% | ? | -16% | -9
O=C(Nc1ccc(F)cc1F)c1cc(-c2ccc3c(c2)OCO3)on1 | 1% | 2 | -8% | 85% | 106% | 52
O=C(CCc1nnc(CCc2ccccc2)o1)N1CCCC1c1nccs1 (stereo not given) | -1% | 16* | -2% | 0% | 13µM* | 25
Cc1cc(C)n2nc(C(=O)N3CCN(c4ccc([N+](=O)[O-])cc4)CC3)nc2n1 | 0% | -3 | / | ? | 5.9µM* | 15
C=CCc1cc(C=O)cc(OC)c1OCc1c(Cl)cccc1Cl | 4% | 0 | -19% | 5% | ? | 18
Cc1cccc2sc(NC(=O)C3CC3)nc12 | / | 23* | -18% | 31% | 32% | 40*
N#C/C(=C\c1cccs1)C(=O)N1CCOCC1 | 0% | -2 | 1% | -1% | 6% | 7
O=S(=O)(Nc1nccs1)c1ccc([As](=O)(O)O)cc1 | / | / | 0% | / | / | /
CC(C)N(C(=O)[C@H]1CC(CC(=O)NCCc2ccccn2)C(=O)N2CCc3c([nH]c4ccccc34)[C@]12C)C(C)C (stereo not given in full) | 0% | / | / | / | / | /
COc1ccc(C(=O)N2CCCC(C(=O)N3CCN(c4ccccc4)CC3)C2)cc1 (stereo not given) | 1% | -4 | 0% | -4% | -2% | -16
C/C(=N/NC(=O)Cc1cccs1)c1ccco1 | -1% | 22* | 4% | 48% | 33% | 27*
